# Experimental data: the supplement of paper PMC11219838
# Tested on: Meloidogyne hapla J2
# Assay: proportion of mobile M. hapla J2 relative to DMSO control (fraction of DMSO control); higher = more viable, less nematicidal, active = 0.7 or less
# Details: 60 µM; 5 days; temperature: 20 °C
# In short: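 Two biological replicates were run and averaged, each on 96-well plates in which about 25 M. hapla J2 sat in distilled water per well. Compound was pinned in to give 60 µM final and 0.6% v/v DMSO, and the sealed plates were shaken at 200 rpm and 20 °C for 5 days before 2 µL 1 M NaOH was added. Mobility was scored microscopically and divided by the mean from the plate's DMSO-only wells, of which there were eight.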
row,SMILES,proportion of mobile M. hapla J2
1,O=C(CSc1nnc(-c2ccc(Cl)cc2)o1)c1ccccc1,0.772 (inactive)
2,CCOc1ccc(-c2nc(-c3ccccc3C)no2)cc1,0.692 (active)
3,c1ccc(COc2cccc(-c3nc(-c4ccncc4)no3)c2)cc1,0.915 (inactive)
4,Cc1ccc(-c2nc(-c3cccc(C)c3)no2)cc1,0.87 (inactive)
5,COc1cccc(-c2noc(COc3ccc(C(C)C)cc3)n2)c1,0.968 (inactive)
6,Cc1ccccc1OCc1nc(-c2cccc(NC(=O)c3ccco3)c2)no1,1.03 (inactive)
7,O=C(CSc1nnc(-c2ccc(Cl)cc2Cl)o1)N1CCCCC1,0.934 (inactive)
8,Brc1ccc(-c2noc(-c3cccs3)n2)o1,0.7 (active)
9,C=CCSc1nnc(-c2ccc(Br)cc2)o1,0.591 (active)
10,COc1nc(C)ccc1-c1noc(-c2ccccc2Cl)n1,1.02 (inactive)
11,N#Cc1ccc(OCc2nc(-c3ccc(Br)o3)no2)cc1,1.06 (inactive)
12,Cc1ccc(-c2noc(-c3ccc(Br)o3)n2)s1,0.965 (inactive)
13,COc1ccc(-c2noc(COc3ccc(Cl)c(C)c3)n2)cc1,1.02 (inactive)
14,CC(Sc1nnc(-c2cccnc2)o1)C(=O)c1ccccc1 (stereo not given),1.03 (inactive)
15,COc1ccccc1-c1nnc(SCC(=O)Nc2nc(C)cs2)o1,0.91 (inactive)
16,O=C(CSc1nnc(-c2ccco2)o1)Nc1cccc2ccccc12,0.956 (inactive)
17,FC(F)(F)c1ccc(-c2noc(-c3ccccc3Cl)n2)cc1,1.04 (inactive)
18,COc1cccc(-c2noc(COc3ccc(Br)cc3)n2)c1,0.942 (inactive)
19,COc1ccc(-c2nnc(SCc3csc(N)n3)o2)cc1,0.941 (inactive)
20,COc1ccc(-c2nc(-c3ccc(Cl)cc3)no2)cc1,1 (inactive)
